According to PubChem BioAssay (Tox21):
Inconclusive results are not listed. Calls of active or inactive are those of the source. Unless noted, calls come from the whole dose curve; as a rule, active = well fitted curve in the direction sought with a large enough effect in the repeat runs; inconclusive = weak or mixed curves; inactive = no such curve, though single readings can be large; an effect the other way counts as inactive or inconclusive. Non-standard residues stand in square brackets, D forms with d. Residues, ends and D or L forms follow the SMILES beside them. *: point of attachment. Sta = CC(C)C[C@H](N)[C@@H](O)CC(=O)O; Isovaleryl = CC(C)CC(=O)*

Experiments:
[1] = qHTS assay to identify small molecule agonists of the RXR signaling pathway - cell viability counter screen (AID 1159529); note: nearly all actives have a fitted effect of over 50% in size; note: potency is the fitted concentration of half-maximal effect
Procedure, shortened: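 Compounds dissolved in DMSO were pinned onto HEK 293T cells carrying a beta-lactamase reporter under RXR-alpha control and incubated 16 hr. Cytotoxicity was then quantified by CellTiter-Glo luminescence.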

[2] = qHTS assay to identify small molecule antagonists of the retinoid acid receptor (RAR) signaling pathway - cell viability counter screen (AID 1159551); note: nearly all actives have a fitted effect of over 35% in size
Procedure, shortened: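 Cytotoxicity counter screen: ATP content quantified by CellTiter-Glo luminescence in C3RL4 cells treated 6 hr at 37 C with compound and retinol (1 uM final). Cells plated at 1,000/well and cultured overnight before dosing.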

[3] = qHTS assay to identify small molecule agonists of the retinoic acid receptor (RAR) signaling pathway (AID 1159553); note: potency is the fitted concentration of half-maximal effect
Procedure, shortened: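 Luminescence was measured 30 min after luciferase reagent addition at room temperature. Before that, C3RL4 reporter cells (1,000 per well, plated overnight) were treated with compound for 6 hr at 37 C and 5% CO2.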

[4] = qHTS assay to identify small molecule antagonists of the estrogen related receptor (ERR) signaling pathway from Tox21 library - cell viability counter screen (AID 1224834); note: nearly all actives have a fitted effect of over 30% in size
Procedure, shortened: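 CellTiter-Fluor fluorescence, read after 30 min at 37 C, measures viability of ERR cells. Cells plated at 2,000/well and incubated 6 h before pin-tool compound addition, then exposed 17.5 hours at 37 C.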

[5] = biological target: Luciferin 4-monooxygenase (Photinus pyralis) (UniProt P08659); assay: qHTS assay to identify small molecule inhibitors of firefly luciferase (AID 1224835); note: nearly all actives have a fitted effect of over 25% in size
Chain of Luciferin 4-monooxygenase (Photinus pyralis) (P08659 whole entry, looked up): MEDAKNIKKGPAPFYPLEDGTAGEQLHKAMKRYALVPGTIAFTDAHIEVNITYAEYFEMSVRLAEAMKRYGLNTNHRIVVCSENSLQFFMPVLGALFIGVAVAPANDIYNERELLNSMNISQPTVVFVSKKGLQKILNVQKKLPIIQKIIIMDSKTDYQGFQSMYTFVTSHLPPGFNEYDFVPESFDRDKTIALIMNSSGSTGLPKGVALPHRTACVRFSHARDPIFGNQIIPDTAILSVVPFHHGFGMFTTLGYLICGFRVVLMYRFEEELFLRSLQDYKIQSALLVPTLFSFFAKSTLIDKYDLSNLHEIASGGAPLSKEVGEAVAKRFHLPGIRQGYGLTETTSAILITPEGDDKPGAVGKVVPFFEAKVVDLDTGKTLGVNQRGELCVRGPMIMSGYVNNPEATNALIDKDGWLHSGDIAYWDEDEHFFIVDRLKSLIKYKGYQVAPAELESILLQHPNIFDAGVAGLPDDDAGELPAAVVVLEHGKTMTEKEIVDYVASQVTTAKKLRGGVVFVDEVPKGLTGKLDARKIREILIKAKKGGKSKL
Procedure, shortened: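 Biochemical qHTS: compounds run as interplate titrations against purified firefly enzyme, with D-luciferin and ATP each at its KM concentration. Light output recorded by CCD imaging.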

[6] = qHTS assay to identify small molecule agonists of the constitutive androstane receptor (CAR) signaling pathway - cell viability counter screen (AID 1224836); note: nearly all actives have a fitted effect of over 45% in size
Procedure, shortened: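 23 h treatment, 37 C, 5% CO2. Cell line: HepG2 stably expressing hCAR with a CYP2B6-2.2kb construct. Co-treatment: PK11195, 0.75 uM final. Read-out: CellTiter-Fluor fluorescence intensity.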

[7] = qHTS assay to identify small molecule antagonists of the constitutive androstane receptor (CAR) signaling pathway - cell viability counter screen (AID 1224837); note: nearly all actives have a fitted effect of over 45% in size
Procedure, shortened: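 Cytotoxicity counter-screen: CellTiter-Fluor fluorescence after 23 h compound exposure (15-point qHTS) in double-stable HepG2-CYP2B6-hCAR cells, with 50 nM CITCO added.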

[8] = biological target: Nuclear receptor subfamily 1 group I member 3 (Homo sapiens) (UniProt Q14994); assay: qHTS assay to identify small molecule antagonists of the constitutive androstane receptor (CAR) signaling pathway (AID 1224838);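 note: HepG2 cells stably expressing hCAR with CYP2B6 luciferase reporter stimulated by CITCO; nearly all actives have a fitted effect of over 40% in size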
Chain of Nuclear receptor subfamily 1 group I member 3 (Homo sapiens) (Q14994 whole entry, looked up): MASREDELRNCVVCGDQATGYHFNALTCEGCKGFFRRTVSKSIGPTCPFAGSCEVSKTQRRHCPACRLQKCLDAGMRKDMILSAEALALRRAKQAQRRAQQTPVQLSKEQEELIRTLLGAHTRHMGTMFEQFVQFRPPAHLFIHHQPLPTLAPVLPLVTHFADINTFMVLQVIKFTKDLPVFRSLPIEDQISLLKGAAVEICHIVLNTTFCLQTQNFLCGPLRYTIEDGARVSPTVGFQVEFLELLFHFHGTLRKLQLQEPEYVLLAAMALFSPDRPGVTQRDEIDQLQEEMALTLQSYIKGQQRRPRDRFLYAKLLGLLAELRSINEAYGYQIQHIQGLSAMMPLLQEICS
Procedure, shortened: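 Antagonism measured as luciferase signal (ONE-Glo, 30 min, room temperature) in CAR-stimulated cells: HepG2-CYP2B6-hCAR double-stable line exposed 24 hr at 37 C to compound in a 15-point series plus 50 nM CITCO.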

[9] = qHTS assay to identify small molecule antagonists of the estrogen related receptor signaling pathway with the pleiotropic PPARgamma coactivator (PGC) from Tox21 10K library - cell viability counter screen (AID 1224840; active = well fitted cell-killing curve with a large enough effect in the repeat runs, not every such curve was filed as active; note: nearly all actives have a fitted effect of over 40% in size)
Procedure, shortened: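 Counter-screen for cytotoxicity: after 17.5 h compound exposure at 37 C, CellTiter-Fluor reagent added to PGC/ERR cells for 30 min and fluorescence read. Cells were seeded at 2,000 per well 6 h before dosing.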

[10] = biological target: Thyrotropin receptor (Homo sapiens) (UniProt P16473); assay: qHTS assay to identify small molecule agonists of the thyroid stimulating hormone receptor (TSHR) signaling pathway (AID 1224843; calls by dose curve; note: nearly all actives have a fitted effect of over 45% in size; note: potency is the fitted concentration of half-maximal effect)
Chain of Thyrotropin receptor (Homo sapiens) (P16473 whole entry, looked up): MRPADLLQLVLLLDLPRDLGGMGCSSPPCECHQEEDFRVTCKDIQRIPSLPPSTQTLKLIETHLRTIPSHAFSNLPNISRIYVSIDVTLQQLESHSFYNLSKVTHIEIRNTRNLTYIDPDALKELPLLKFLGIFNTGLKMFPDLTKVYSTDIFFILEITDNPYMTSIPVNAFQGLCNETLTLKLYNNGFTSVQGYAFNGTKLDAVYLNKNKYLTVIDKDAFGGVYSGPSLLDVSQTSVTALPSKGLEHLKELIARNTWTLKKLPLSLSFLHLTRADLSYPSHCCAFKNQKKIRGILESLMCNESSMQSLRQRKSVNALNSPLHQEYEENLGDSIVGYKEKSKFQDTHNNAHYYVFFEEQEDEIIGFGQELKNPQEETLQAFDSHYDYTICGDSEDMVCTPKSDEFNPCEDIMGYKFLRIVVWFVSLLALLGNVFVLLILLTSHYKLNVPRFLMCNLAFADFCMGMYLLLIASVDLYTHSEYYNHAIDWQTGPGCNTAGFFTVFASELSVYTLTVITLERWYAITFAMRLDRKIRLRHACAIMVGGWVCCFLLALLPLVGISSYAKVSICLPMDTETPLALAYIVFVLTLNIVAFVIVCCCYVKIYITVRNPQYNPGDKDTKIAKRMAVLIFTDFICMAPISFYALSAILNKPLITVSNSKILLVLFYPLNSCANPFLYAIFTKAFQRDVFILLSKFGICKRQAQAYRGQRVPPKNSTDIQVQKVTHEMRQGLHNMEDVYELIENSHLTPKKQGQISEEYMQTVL
Procedure, shortened: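 Agonist-mode screen: TSHR HEK293 cells received test chemicals for half an hour at room temperature, then HTRF cAMP detection reagents for one hour prior to fluorescence measurement. Each chemical ran as a 15-concentration series, triplicated.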

[11] = qHTS assay to identify small molecule agonists of the hypoxia (HIF-1) signaling pathway (AID 1224846; active = well fitted activation curve with a large enough effect in the signal ratio in the repeat runs, not every such curve was filed as active; the % refers to the signal ratio)
Procedure, shortened: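 Compounds added to ME-180 cells carrying hypoxia-response-element beta-lactamase reporter (0.5% dialyzed FBS, 5 h preplating), 17 h at 37C; agonist activity detected by CCF4-AM B/G FRET read-out.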

[12] = qHTS assay to identify small molecule agonists of H2AX - cell viability counter screen (AID 1224847; calls by dose curve; note: top concentration of the series differs between compounds; nearly all actives have a fitted effect of over 30% in size)
Procedure, shortened: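 Compounds tested at 15 concentrations were incubated 3 hr at 37C with wild-type CHO-K1 cells; cellular ATP-based luminescence (CellTiter-Glo) indicated viability.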

[13] = qHTS assay to identify small molecule antagonists of the retinoic acid receptor (RAR) signaling pathway (AID 1159552; note: nearly all actives have a fitted effect of over 50% in size)
Procedure, shortened: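 Test chemicals and DMSO controls were pin-transferred onto C3RL4 cells a day after seeding; retinol (1 uM final) followed at once. Luminescent reporter output was quantified after 6 hr of co-incubation and 30 min with detection reagent.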

[14] = biological target: Nuclear receptor subfamily 1 group I member 3 (Homo sapiens) (UniProt Q14994); assay: qHTS assay to identify small molecule agonists of the constitutive androstane receptor (CAR) signaling pathway (AID 1224839);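 note: HepG2 cells stably carrying human CAR and a CYP2B6 luciferase reporter; nearly all actives have a fitted effect of over 15% in size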
Procedure, shortened: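 Compounds tested at 15 concentrations on HepG2 cells stably harbouring hCAR and CYP2B6-2.2kb reporter constructs, co-treated with PK11195 (0.75 uM final), 24 h at 37 C; luminescent reporter signal quantified.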

[15] = qHTS assay to identify small molecule agonists of the hypoxia (HIF-1) signaling pathway - cell viability counter screen (AID 1224844; calls by dose curve; note: nearly all actives have a fitted effect of over 50% in size)
Procedure, shortened: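 Cytotoxicity measured by CellTiter-Glo ATP luminescence in the wells also read for beta-lactamase signal. Cells were HRE-bla ME-180 (2,000/well, 0.5% dialyzed FBS), exposed to compounds for 17 h at 37C.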

[16] = qHTS assay to identify small molecule antagonists of the estrogen related receptor signaling pathway with the pleiotropic PPARgamma coactivator (PGC) from Tox21 10K library (AID 1224841; call rule not given here; note: actives are mostly falling curves and most rising ones were filed inactive; nearly all actives have a fitted effect of over 50% in size)
Procedure, shortened: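 Luminescence (One-Glo, 30 min at room temperature) after 18 h compound treatment at 37 C of PGC/ERR reporter cells plated at 2,000 cells/well and settled 6 h beforehand.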

[17] = qHTS assay to identify small molecule agonists of the estrogen related receptor signaling pathway with the pleiotropic PPARgamma coactivator (PGC) from Tox21 10K library (AID 1224842); note: nearly all actives have a fitted effect of over 15% in size
Procedure, shortened: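 PGC/ERR reporter cell line, 2,000 cells per well, incubated 6 h at 37 C before 23 nL compound in DMSO was added. After 18 h at 37 C, One-Glo luminescence read following 30 min at room temperature.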

[18] = qHTS assay to identify small molecule agonists of H2AX (AID 1224845; active = well fitted activation curve with a large enough effect in the signal ratio in the repeat runs, not every such curve was filed as active; the % refers to the signal ratio)
Procedure, shortened: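 Wild-type CHO-K1 cells, plated overnight, exposed 3hr at 37C to 15 concentrations (0.76% DMSO final). Lysed, then HTRF anti-pH2AX (S139) cryptate and anti-H2AX-d2 antibodies, 24 hr room temperature; 665/620 nm emission read.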

[19] = qHTS assay to identify small molecule antagonists of the estrogen related receptor (ERR) signaling pathway from Tox21 library (AID 1224848); note: nearly all actives have a fitted effect of over 50% in size
Procedure, shortened: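 Quantitative high-throughput format: ERR reporter cells (2,000/well) pre-incubated 6 h, treated 18 h at 37 C with compounds in DMSO alongside positive and negative controls, then read by ONE-Glo luminescence.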

[20] = qHTS assay to identify small molecule agonists of the estrogen related receptor (ERR) signaling pathway from Tox21 library (AID 1224849; calls by dose curve; note: nearly all actives have a fitted effect of over 15% in size); details: ERR reporter cell line, ONE-Glo luciferase, 18 h; at 92.4 µM (top of the series) unless noted
Procedure, shortened: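 Luminescent agonist read-out (One-Glo, 30-minute room-temperature incubation) following 18-hour compound treatment at 37 C of the ERR cell line, which had been plated 6 hours before dosing.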
% is set by controls: 0 for no effect and ±100 for the full control effect.

CCO/C=C1\N=C(c2ccccc2)OC1=O
inactive: Potency [1] | outcome [2] | Potency [3] | outcome [4] | Potency [5] | outcome [6] | outcome [7] | outcome [8] | outcome [9] | Potency [10] | outcome [11] | outcome [12]

Cc1ccc2ccccc2n1
inactive: Potency [1] | outcome [13] | Potency [3] | outcome [4] | Potency [5] | outcome [6] | outcome [7] | outcome [8] | Potency [14] | Potency [10] | outcome [15] | outcome [11] | outcome [12]

CCC(C)c1nccnc1OC (stereo not given)
inactive: Potency [1] | outcome [13] | Potency [3] | outcome [4] | Potency [5] | outcome [6] | outcome [7] | Potency [14] | outcome [9] | Potency [16] | Potency [17] | Potency [10] | outcome [15] | outcome [18] | outcome [12] | outcome [19] | activity change, positive = activation [20] 1.46%

CC(=O)/C=C/C=C1/C2CCC(C2)C1(C)C (stereo not given)
inactive: Potency [1] | Potency [3] | outcome [4] | Potency [5] | outcome [6] | outcome [7] | outcome [9] | outcome [15] | outcome [18] | outcome [11] | outcome [12]
active: Potency [10] 18.8 µM

CCOC(=O)CC
inactive: Potency [1] | outcome [13] | Potency [3] | outcome [4] | Potency [5] | outcome [6] | outcome [7] | outcome [8] | Potency [14] | outcome [9] | outcome [15] | outcome [11] | outcome [12]

Cc1ccc(O)c([N+](=O)[O-])c1
active: Potency [1] 24.8 µM
inactive: outcome [13] | Potency [3] | outcome [4] | Potency [5] | outcome [6] | outcome [7] | outcome [8] | Potency [14] | outcome [9] | Potency [16] | outcome [15] | outcome [11] | outcome [12] | activity change, positive = activation [20] -16.2%

CNCCc1ccccn1
inactive: Potency [1] | outcome [13] | Potency [3] | outcome [4] | Potency [5] | outcome [6] | outcome [7] | outcome [9] | Potency [10] | outcome [15] | outcome [18] | outcome [12]

CC(C)CC(=O)N[C@H](C(=O)N[C@H](C(=O)N[C@@H](CC(C)C)[C@@H](O)CC(=O)N[C@@H](C)C(=O)N[C@@H](CC(C)C)[C@@H](O)CC(=O)O)C(C)C)C(C)C (Isovaleryl-VV[Sta]A[Sta]-OH)
inactive: Potency [1] | Potency [3] | outcome [4] | Potency [5] | outcome [6] | outcome [8] | Potency [14] | outcome [9] | Potency [10] | outcome [15] | outcome [18] | outcome [12]

CCc1ccc(CC)cc1
inactive: Potency [1] | outcome [13] | Potency [3] | outcome [4] | Potency [5] | outcome [6] | outcome [7] | outcome [9] | Potency [10] | outcome [15] | outcome [18] | outcome [11] | outcome [12]

Cc1nnc(C(=O)NC(C)(C)c2nc(C(=O)NCc3ccc(F)cc3)c(O)c(=O)n2C)o1
inactive: Potency [1] | outcome [13] | outcome [4] | Potency [5] | outcome [6] | outcome [7] | outcome [9] | Potency [16] | Potency [10] | outcome [15] | outcome [18] | outcome [11] | outcome [12] | outcome [19] | activity change, positive = activation [20] 9.04% [at 42.5 µM]
active: Potency [3] 33.5 µM

CC(CC(=O)Cl)CC(C)(C)C (stereo not given)
inactive: Potency [1] | outcome [13] | outcome [4] | Potency [5] | outcome [6] | outcome [7] | Potency [16] | outcome [15] | outcome [18] | outcome [12] | outcome [19] | activity change, positive = activation [20] 5.62%

CCOc1ccccc1OCCN[C@H](C)Cc1ccc(OC)c(S(N)(=O)=O)c1
inactive: Potency [1] | outcome [13] | Potency [3] | outcome [4] | Potency [5] | outcome [6] | outcome [7] | outcome [8] | Potency [14] | Potency [10] | outcome [15] | outcome [18] | outcome [12]

C[C@@H]1NC(=O)[C@@H](N)CNC(=O)[C@H](C2CCNC(N)=N2)NC(=O)/C(=C/NC(N)=O)NC(=O)[C@H](CNC(=O)C[C@@H](N)CCCN)NC1=O (stereo not given in full)
inactive: activity change, negative = cytotoxicity [1] 9.35% [at 0.29 µM] | activity, negative = inhibition [13] 21% [at 0.349 µM] | activation [3] 0.189% [at 0.756 µM] | viability change, negative = cytotoxic [4] -0.374% [at 0.349 µM] | activity change, negative = inhibition [5] -1.34% [at 0.435 µM] | viability change, negative = cytotoxic [6] -0.0447% [at 0.349 µM] | activity change, negative = cytotoxicity [7] 0.72% [at 0.349 µM] | activity, negative = inhibition [8] -10.7% [at 0.349 µM] | activation [14] 4.38% [at 0.349 µM] | viability change, negative = cytotoxic [9] 10.7% [at 0.349 µM] | activation [10] -10.7% [at 0.349 µM] | activity change, negative = cytotoxicity [15] 3.53% [at 0.29 µM] | activation (H2AX phosphorylation) [18] -2.47% [at 0.582 µM] | activity change, negative = cytotoxicity [12] 1.7% [at 0.582 µM]

CCCc1ccc(O)c(OC)c1
inactive: Potency [1] | outcome [13] | Potency [3] | outcome [4] | Potency [5] | outcome [6] | outcome [7] | outcome [8] | Potency [14] | outcome [9] | Potency [10] | outcome [15] | outcome [18] | outcome [12]

CC(C)c1cc(C(C)C)cc(C(C)C)c1
inactive: Potency [1] | Potency [3] | outcome [4] | Potency [5] | outcome [6] | outcome [7] | Potency [16] | outcome [15] | outcome [18] | outcome [11] | outcome [12] | outcome [19] | activity change, positive = activation [20] 7.19%

CNC(C)=O
inactive: Potency [1] | outcome [13] | Potency [3] | outcome [4] | Potency [5] | outcome [6] | outcome [7] | outcome [8] | Potency [14] | outcome [9] | Potency [10] | outcome [15] | outcome [11] | outcome [12]
